Inconclusive results are not listed. Activity calls are given as the source filed them. Calls follow the shape of the full dose curve.
Key:
[1] = target: Acetylcholinesterase (Homo sapiens) (UniProt P22303); assay: Acetylcholinesterase (AChE) small molecule antagonists: colormetric cell-based qHTS assay (AID 1347395); also: nearly all actives have a fitted effect of over 30% in size
Summary of the method: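 In this cell-based qHTS, attached SH-SY5Y cells were treated with test chemicals for 30 min, after which acetylthiocholine hydrolysis was followed by DTNB colour development over 90 min at 37 C.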

[2] = target: Acetylcholinesterase (Homo sapiens) (UniProt P22303); assay: Acetylcholinesterase (AChE) small molecule antagonists: enzyme-based qHTS assay (AID 1347397); details: Potency: AChE enzyme activity inhibition; outcome: AChE enzyme activity inhibition; also: nearly all actives have a fitted effect of over 55% in size
Summary of the method: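 rhAChE 50 mU/mL (dispensed) + cpd or DMSO, 30 min RT; add DTNB/acetylthiocholine cocktail, 10 min RT; colorimetric thiocholine readout. qHTS, 1536-well format.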

[3] = target: Acetylcholinesterase (Homo sapiens) (UniProt P22303); assay: Acetylcholinesterase (AChE) small molecule antagonists: fluorescence cell-based qHTS assay (AID 1347398); details: Potency: AChE activity; outcome: AChE activity; also: nearly all actives have a fitted effect of over 50% in size
Summary of the method: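 Read-out is Thiolite Green fluorescence at Ex/Em = 490/520 nm, formed by reaction with thiocholine released when cellular AChE in SH-SY5Y cells hydrolyzes acetylthiocholine. Compounds were preincubated 30 min at 37 C before substrate.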

[4] = target: Acetylcholinesterase (Homo sapiens) (UniProt P22303); assay: Acetylcholinesterase (AChE) small molecule antagonists: enzyme-based qHTS assay with human liver microsomes (AID 1347399); details: Potency: qHTS inhibition; outcome: qHTS inhibition; also: nearly all actives have a fitted effect of over 60% in size
Summary of the method: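 Recombinant human AChE (50 mU/mL in the enzyme mix) and human liver microsomes (0.25 mg/mL final) were preincubated with compound and NADPH (0.25 mg/mL final) for 30 min at 37 C. Acetylthiocholine/DTNB was then added; thiocholine was read colorimetrically after 10 min at room temperature.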
% is scaled to controls: 0 for no effect and ±100 for the full control effect.

Chain of Acetylcholinesterase (Homo sapiens) (P22303 whole entry, looked up): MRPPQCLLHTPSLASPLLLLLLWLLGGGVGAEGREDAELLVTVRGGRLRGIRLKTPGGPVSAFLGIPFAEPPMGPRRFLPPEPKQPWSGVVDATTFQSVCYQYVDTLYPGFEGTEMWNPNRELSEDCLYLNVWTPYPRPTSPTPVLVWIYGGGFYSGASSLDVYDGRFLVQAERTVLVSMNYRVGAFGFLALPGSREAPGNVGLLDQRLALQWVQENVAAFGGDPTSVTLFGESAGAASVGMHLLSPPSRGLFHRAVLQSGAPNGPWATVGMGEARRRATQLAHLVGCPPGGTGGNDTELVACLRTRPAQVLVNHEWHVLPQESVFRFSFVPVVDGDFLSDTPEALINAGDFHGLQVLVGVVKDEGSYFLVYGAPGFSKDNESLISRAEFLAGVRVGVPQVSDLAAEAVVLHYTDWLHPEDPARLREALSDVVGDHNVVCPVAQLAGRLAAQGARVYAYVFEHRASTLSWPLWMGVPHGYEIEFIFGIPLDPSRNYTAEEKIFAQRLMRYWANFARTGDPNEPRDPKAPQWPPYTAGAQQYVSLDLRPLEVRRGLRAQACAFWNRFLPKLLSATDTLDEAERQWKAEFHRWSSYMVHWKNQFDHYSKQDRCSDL

C#CCOC(=O)[C@@H](C)Oc1ccc(Oc2ncc(Cl)cc2F)cc1
inactive: Potency [1] | Potency [2] | Potency [3] | Potency [4]

NC(=O)C1CO1 (stereo not given)
inactive: Potency [1] | Potency [2] | Potency [3] | Potency [4]

CCCCN1C=CN(C)C1
inactive: activity, negative = inhibition [1] 0.291% [at 23.6 µM] | activity change, negative = inhibition [2] 1.48% [at 23.6 µM] | activity change, negative = inhibition [3] -2.29% [at 23.8 µM] | activity change, negative = inhibition [4] 0.0718% [at 23.6 µM]

O=C(O)c1cc(N=Nc2ccc([N+](=O)[O-])cc2)ccc1O
inactive: Potency [1] | Potency [2] | Potency [3] | Potency [4]

Cc1cc(C(C)(C)C)cc(C)c1CC1=NCCN1
inactive: Potency [1] | Potency [2] | Potency [3] | Potency [4]

O=C(O)c1ccc(CO)o1
inactive: Potency [1] | Potency [2] | Potency [3] | Potency [4]

C=C(C)C1CCC(C)(O)CC1 (stereo not given)
inactive: Potency [1] | Potency [2] | Potency [3] | Potency [4]

C=Cc1ccc(S(=O)(=O)O)cc1
inactive: Potency [1] | Potency [2] | Potency [3] | Potency [4]

CC1COc2c(N3CCN(C)CC3)c(F)cc3c(=O)c(C(=O)O)cn1c23 (stereo not given)
inactive: Potency [1] | Potency [2] | Potency [3] | Potency [4]

CCCCOCC
inactive: Potency [1] | Potency [2] | Potency [3] | Potency [4]

O=P(O)(O)C(O)(Cc1cccnc1)P(=O)(O)O
inactive: Potency [1] | Potency [2] | Potency [3] | Potency [4]

NC(=O)c1ccccc1[N+](=O)[O-]
inactive: Potency [1] | Potency [2] | Potency [3] | Potency [4]

C[C@H]1O[C@@H](n2cc(F)c(=O)[nH]c2=O)[C@H](O)[C@@H]1O
inactive: Potency [1] | Potency [2] | Potency [3] | Potency [4]

O/N=C/C=N/O
inactive: Potency [1] | Potency [2] | Potency [3] | Potency [4]

CCOC(=O)[C@@](C)(N)Cc1ccc(O)c(O)c1
inactive: Potency [1] | Potency [2] | Potency [3] | Potency [4]

COC(=O)c1cc(C(=O)OC)cc(S(=O)(=O)O)c1
inactive: Potency [1] | Potency [2] | Potency [3] | Potency [4]

CC(=O)CC(=O)Nc1ccc2[nH]c(=O)[nH]c2c1
inactive: Potency [1] | Potency [2] | Potency [3] | Potency [4]

O=C(O)CNC(=O)CNC(=O)CNC(=O)CSC(=O)c1ccccc1
inactive: Potency [1] | Potency [2] | Potency [3] | Potency [4]

CNC(=O)c1cnn(-c2nc(N)c3ncn([C@@H]4O[C@H](CO)[C@@H](O)[C@H]4O)c3n2)c1
inactive: Potency [1] | Potency [2] | Potency [3] | Potency [4]

FC1(F)C(F)(F)C(F)(F)C2(F)C(F)(C1(F)F)C(F)(F)C(F)(F)C1(F)C(F)(F)C(F)(F)C(F)(F)C(F)(F)C12F (stereo not given)
inactive: Potency [1] | Potency [2] | Potency [3] | Potency [4]

N=C(N)N1CCc2ccccc2C1
inactive: activity, negative = inhibition [1] 3.08% [at 10.5 µM] | activity change, negative = inhibition [2] 0.139% [at 10.5 µM] | activity change, negative = inhibition [3] -0.69% [at 10.5 µM] | activity change, negative = inhibition [4] 2.85% [at 10.5 µM]

CC(C)Nc1ccc(NC(C)C)c2c1C(=O)c1ccccc1C2=O
inactive: Potency [1] | Potency [2] | Potency [3] | Potency [4]

C1OCOCO1
inactive: Potency [1] | Potency [2] | Potency [3] | Potency [4]

CCCCCCCCCOC(C)=O
inactive: Potency [1] | Potency [2] | Potency [3] | Potency [4]

COc1cnc(NS(=O)(=O)c2ccc(N)cc2)nc1
inactive: Potency [1] | Potency [2] | Potency [3] | Potency [4]

CC1(c2ccccc2)OC(C(=O)O)=CC1=O (stereo not given)
inactive: Potency [1] | Potency [2] | Potency [3] | Potency [4]

COCCO
inactive: Potency [1] | Potency [2] | Potency [3] | Potency [4]

CC1=CC(=O)[C@H]2C[C@@H]1C2(C)C
inactive: Potency [1] | Potency [2] | Potency [3] | Potency [4]

Oc1ccc(Cl)cc1C1CCCC1
inactive: Potency [1] | Potency [2] | Potency [3] | Potency [4]

COc1ccc(CCC(=O)c2c(O)cc(O[C@@H]3O[C@H](CO)[C@@H](O)[C@H](O)[C@H]3O[C@@H]3O[C@@H](C)[C@H](O)[C@@H](O)[C@H]3O)cc2O)cc1O
inactive: Potency [1] | Potency [2] | Potency [3] | Potency [4]

O=C(O)c1ccc2c(c1)nc(C(=O)NC1CCN(C3CC3)CC1)n2Cc1cc(-c2ccc(Cl)s2)on1
inactive: activity, negative = inhibition [1] -6.96% [at 23.6 µM] | activity change, negative = inhibition [2] 2.26% [at 23.6 µM] | activity change, negative = inhibition [3] -24.8% [at 23.8 µM] | activity change, negative = inhibition [4] 0.834% [at 23.6 µM]

CC(C)CC(O)Cc1ccccc1 (stereo not given)
inactive: Potency [1] | Potency [2] | Potency [3] | Potency [4]

OC(CCN1CCCCC1)(c1ccccc1)C1CC2C=CC1C2 (stereo not given)
inactive: Potency [1] | Potency [2] | Potency [3] | Potency [4]

CCCCOCCOC(=O)CCCCCCCCC(=O)OCCOCCCC
inactive: Potency [1] | Potency [2] | Potency [3] | Potency [4]

Cc1ccccc1N=C(N)N=C(N)N
inactive: Potency [1] | Potency [2] | Potency [3] | Potency [4]

C[N+]1(C)CCCC(OC(=O)C(O)(c2ccccc2)c2ccccc2)C1 (stereo not given)
inactive: Potency [1] | Potency [2] | Potency [3] | Potency [4]

CC1(C)CC(O)CC(C)(C)N1[O]
inactive: Potency [1] | Potency [2] | Potency [3] | Potency [4]

CC1(CO)CN(c2ccccc2)NC1=O (stereo not given)
inactive: Potency [1] | Potency [2] | Potency [3] | Potency [4]

CCCCOCCCC
inactive: Potency [1] | Potency [2] | Potency [3] | Potency [4]

CCCCCCOC(=O)CC
inactive: Potency [1] | Potency [2] | Potency [3] | Potency [4]
